Assay outcomes as filed in PubChem BioAssay.
The full list was thinned out, with hits kept by preference.
Pf Dd2 inh – inhibitors of Plasmodium falciparum Dd2 growth; P. falciparum Dd2 growth, SYBR Green, 72 h; Potency, µM (titrated, usually from 28.9 µM), inactives show top-dose activity, negative = inhibition, hits mostly inhibitors; 120,000 compounds, 4.3% hits; AID 1347417; active = well fitted inhibition curve with a large enough effect;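 note: plate controls were DMSO vehicle for no effect and reference drug for full effect; nearly all actives have a fitted effect of over 65% in size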
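Infected erythrocytes (Dd2, 0.3% parasitemia, 2.5% hematocrit final) are added to compound in RPMI-1640/Albumax II medium, grown 72 h at 37C in low oxygen, then lysed with saponin/Triton-X containing SYBR Green and read by fluorescence.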
An asterisk follows results filed as active; i = inactive; [ ] = another dose, or the depositor's remark. Potency is the fitted concentration of half-maximal effect.

SMILES	Pf Dd2 inh
C=CCOC(=O)C1=C(C)N=C2SC=C(CC(=O)NCC3CC3)N2C1c1ccc(OC)c(OC)c1 (centres undefined)	0%
c1coc(-c2ccnc3nc(C4CCC4)nn23)c1	-7%
O=C(NC1CC1)c1cc(C2CC2)nc2onc(C3CCNCC3)c12	6%
CCC1=NOC(CNC(=O)c2ccc(OC3CCN(C(=O)COC)CC3)cc2)C1 (centres undefined)	-15%
Cc1ccc(C(=O)NC2CCc3nnc(C4CC4)n3CC2)c(=O)[nH]1 (centres undefined)	10%
O=C(c1ccncc1)N1CCCN(CCc2ccccc2)c2ccccc21	i
Cc1cc(C)cc(NC(=O)N2CCCC2c2nncn2C2CCCC2)c1 (centres undefined)	-8%
COc1ccc(NC(=O)N(C)CC2CCOCC2)cc1F	i
CCN(CC)c1cc(CCC(=O)NCCOC)ccn1	3%
COc1ccc(-c2nc3cc(C)ccc3cc2CN2CCCC(CO)C2)cc1OC (centres undefined)	-20%
COc1cccc(CNC(=O)Cn2c(N3CCc4ccccc4C3)nc(C)cc2=O)c1	-20%
O=C(CCc1ccnc(N2CCOCC2)c1)N1CCN(C(=O)c2ccco2)CC1	34%
C[C@@H](NC(=O)c1ccccn1)c1onc(-c2ccc(Cl)cc2)c1C(=O)O	23%[44.1 µM]
CCn1ccnc1CN(C)Cc1cn(C)nc1-c1ccc(Oc2ccccc2)cc1	-4%
CCC(=O)N1c2ccccc2CC1C(=O)NCCN1CCN(c2cccc(Cl)c2)CC1 (centres undefined)	-23%
CCOC(=O)c1ccccc1NC(=O)Nc1cc2c(cc1N1CCCC1)n(C)c(=O)n2C	-39%
COC(=O)[C@H](NC(=O)[C@@]1(O)C[C@@H](O)[C@H](O)[C@@H](NC(=O)Nc2ccc(C(C)=O)cc2)C1)C(C)C	29%
CCCCN(CC)C(=O)Cn1ccn2nc3c(c2c1=O)CCCC3	i
CO[C@H]1C(=O)N(C(C)C)[C@H]1C1CCN(C(=O)c2cnc(C)cn2)CC1	23%
O=C(NCCCN1CCc2ccccc2C1)C1CCCCC(=O)N1Cc1ccccc1 (centres undefined)	4µM*
CC(=O)N1CCC(N2C[C@@H]3OCC(=O)N[C@@H]3C2)CC1	1%[44.1 µM]
CCc1nnc2ccc(N3CCN(C)CC3)nn12	-1%
CCc1nccn(Cc2nnc(C3CC(N)C3)n2CCOC)c1=O (centres undefined)	3%
O=C(N1CCC(Cc2nc(C3CC3)n[nH]2)CC1)C1(c2ccccc2)CC1	i
CCN(CC)C(=O)c1cc2c(n1C)CCN(Cc1ccc(F)cc1)C2	8.9µM*
SMILES	Pf Dd2 inh
Cc1noc(-c2cn(C3CCN(C(=O)c4cccc(F)c4)CC3)nn2)n1	i
COCCN1CCCN(C(=O)c2ccc(F)c(F)c2)c2ccccc21	i
COC1CCC12CCN(C(=O)COc1ccccc1)CC2 (centres undefined)	i
CCCC1(CO)CCCN(CCc2cnn(C)c2)C1 (centres undefined)	-13%
CC(C)c1nncn1C1CCN(S(=O)(=O)c2ccc(F)c(F)c2)CC1	-22%
O=C1CCN(S(=O)(=O)c2ccccc2)CCCN(C(=O)CN2CCOCC2)CCN1	5%
CNC(=O)CCC[C@@H]1[C@H]2CCCN3CCC[C@@H](CN1C(=O)CCOC)[C@@H]23	7%
COc1cccc(-c2nc(N3CCOCC3)cc3c2CN(C)C3=O)c1	i
Cc1ccc(CNC(=O)c2oc3ccc(S(=O)(=O)N4CCCC(C)C4)cc3c2C)cc1 (centres undefined)	10µM*
COc1ccc2[nH]c3c(c2c1)CCNC31CCN(C(=O)COc2ccc(F)cc2)CC1	i
O=C1CCCCC(Cc2ccccc2)(C(=O)O)N1 (centres undefined)	4%
O=C1c2c(nc(COc3ccccc3)n2Cc2ccccc2)NCCN1Cc1ccccc1	-34%[44.1 µM]
CC(C)C1CN(C(=O)OC(C)(C)C)C(C)CN1 (centres undefined)	26%[44.1 µM]
NC(=O)C1(NC(=O)c2ccc(S(=O)(=O)N3CCCC(O)C3)cc2)CCCC1 (centres undefined)	-7%
O=C(NC1CCCC1)c1ccc2c(=O)n(Cc3ccccc3)c(SCc3ccc([N+](=O)[O-])cc3)nc2c1	3.2µM*
O=C(NCc1ccccc1F)c1ccc2c(c1)CNCCO2	-15%
O=C(Cn1ccn2nc(-c3ccccc3)c(CO)c2c1=O)N1CCCCCC1	i
COc1ccc(CN2CCOCCNC(=O)CC2)cc1Cc1c(C)noc1C	-24%
CCOc1ccccc1CN1CCCN(Cc2ccncc2)C(c2ccccc2)CC(=O)NCC1 (centres undefined)	1.3µM*
Fc1ccccc1-c1nnc([C@H]2CCN(Cc3ccco3)C2)o1	i
Cc1ccc(-c2ccc3nnc(CNC(=O)c4ccn[nH]4)n3n2)cc1	-11%
COc1cc(-c2nc3nc[nH]n3c2Nc2ccc(C(C)C)cc2)ccc1O	i
N#Cc1ccc(CN2CCC3(CC2)CC(=O)c2ccccc2O3)cc1	i
O=C(O)COCC(=O)N[C@H]1CCN2C(=O)c3cc(-c4ccccc4)ccc3NC(=O)[C@H]12	-19%[44.1 µM]
COc1cc(OC)c(NC(=O)c2cn(C)c(=O)c3cc(OC)c(OC)cc23)cc1Cl	15%
SMILES	Pf Dd2 inh
Cc1nc(-c2c3n(c(=O)n(CC(=O)Nc4ccc5c(c4)OCO5)c2=O)CCCCC3)no1	-11%
O=C(NCC(F)(F)F)c1cc(C2CC2)nc2c1c(C1CCCN1)nn2-c1ccccc1 (centres undefined)	8.9µM*
CC(=O)NCC12CCCC=C1N(C)C(=O)CC2 (centres undefined)	i
CC(C)(C)c1ccc(CN(Cc2ccco2)c2cnc(S(C)(=O)=O)nc2C(=O)Nc2ccc(F)cc2)cc1	7.9µM*
CCOc1ccc(CCNC(=O)c2ccc(-n3c(C)cc4c3CCCC4)cc2)cc1OCC	7.9µM*
C#CC(C)(C)NS(=O)(=O)c1cc(-c2nnc(Nc3ccc(C)cc3)c3ccccc23)ccc1C	5µM*
CCN(C(C)=O)C1CCN(c2nc(CCN)nc3sc(C)c(C)c23)C1 (centres undefined)	-11%
COc1ccc(CNC(=O)CCc2conc2-c2ccc(C)cc2)cc1	-3%
CCCCC(=O)N1CCc2cc(OC)c(OC)cc2C1COc1ccc(C(=O)OCC)cc1 (centres undefined)	11µM*
CCOC(=O)N1CCC(NC(=O)c2ccc3c(c2)N(Cc2cc(C)ccc2C)C(=O)c2ccccc2S3(=O)=O)CC1	11µM*
CCN(CC)Cc1cnc2c(C(=O)N(C)Cc3ccccc3C)cnn2c1	-3%
Cc1cc(C)c(CNC(=O)c2nc(-c3ccnn3C)cc3c2ccn3C(C)C)c(=O)[nH]1	7.1µM*
O=C(c1cccs1)C1CCCN(Cc2nc(CCc3ccccc3)no2)C1 (centres undefined)	-18%
Cc1cccc2nc(-c3ccccn3)c(Nc3ccccc3)n12	7.1µM*
Clc1ccc(C2Cn3nnc(-c4noc(-c5ccc6c(c5)OCO6)n4)c3CO2)cc1 (centres undefined)	i
